Experimental findings from PubChem BioAssay are described below.

Values joined by “and” are separate entries in the source; they are usually repeats but may differ in a detail not shown here. Equal values may be shown once. Active and inactive are the calls of the source. Unless noted, how the calls were made is not given here.

Assay [1] in a line: signal quenchers or enhancers, Cy5 substrate/SSB – biochemical, NIH Clinical Collection, E. coli SSB, artefact control for HCV NS3 helicase inhibitor project (AID 743268). The settings on record: Cy5-oligo bound E. coli SSB, fluorescence interference.
Assay [2] deals with Hepatitis C virus NS3 helicase. Put plainly: blockers of NS3h binding to DNA – biochemical, fluorescence polarization, NIH Clinical Collection, primary screen (AID 743270). The settings on record: NS3 helicase binding to Cy5-dT15 DNA, stronger effect = higher value, concentration not given here. Background: Polarisation of emitted light reports the rotation of a fluorescent probe.
Assay [3] has as its target Single-stranded DNA-binding protein (Escherichia coli (strain K12)) (UniProt P0AGE0). In words: SSB-ssDNA binding inhibitors – biochemical, fluorescence polarization, NIH Clinical Collection, counter-screen for HCV NS3 helicase inhibitor project (AID 743271; in the data active means inhibition above about 28%). The settings on record: E. coli SSB-DNA binding, stronger effect = higher value, concentration not given here.
A short description of assay [4]: compounds distorting NS3 helicase fluorescence signal – biochemical, NIH Clinical Collection, artefact control for HCV NS3 helicase inhibitor project (AID 743272).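 Further: HCV NS3 helicase with a Cy5 labelled single stranded DNA probe.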 The settings on record: fluorescence interference counterscreen, HCV NS3 helicase assay; stronger effect = lower value. A general note: The purpose of a counterscreen is to sort out artefacts and off-target activity.

Assay [5] is described as follows: Wnt pathway potentiators raising nuclear beta-catenin – imaging, WNT3A-conditioned medium, mouse C2C12, NPC library, primary screen (AID 1117326; in the data active means nuclear beta-catenin stimulation mostly above about 4.2%, no sharp cut-off; inactive means mostly below about 10%). The settings on record: stronger effect = higher value.
A short description of assay [6]: stimulators of insulin release from INS-1E, primary screen, cell-based, 5 mM glucose, NPC library (AID 1117329;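 active means compound raises insulin release from rat beta cells at 5 mM glucose, no numeric limit stated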). The settings on record: rat INS-1E insulin secretion, at 10 µM, stronger effect = higher value.
A short description of assay [7]: growth inhibition of GSK3B-pretreated HCT116 cells – cell-based, CellTiter-Glo, 0.2 to 20 µM (AID 1117336;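 active means compounds lowering colon cancer cell viability after pretreatment blocking the GSK3B kinase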). The settings on record: HCT116 viability after GSK3B inhibitor, at 20 µM, stronger effect = higher value. For orientation: ATP-based viability assays read luminescence as a measure of living cells.
Assay [8] can be described thus: inhibition of endothelial tube formation, primary screen, imaging, VEGF stimulated, CD31 staining, tube area, NPC library (AID 1117340;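 active means compound that reduces growth-factor-driven endothelial tube area in a mixed cell culture, no cutoff stated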). The settings on record: VEGF-stimulated ADSC/ECFC co-culture, at 10 µM, stronger effect = higher value.
Assay [9] is described as follows: GLP1 release stimulators, primary, NCI-H716, NPC library (AID 1117341;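 active means compound raises GLP1 secretion from the human gut endocrine cells, with no numeric limit stated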). The settings on record: NCI-H716 cells, at 10 µM, stronger effect = higher value.
Assay [10] is described as follows: HCT116 colon cancer cell growth inhibition, primary screen, CellTiter-Glo luminescence, NPC library (AID 1117342;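 active means compounds that lower survival of HCT116 colon cancer cells in the luminescence readout, no numeric limit stated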). The settings on record: at 20 µM (top of the series).
Assay [11] is described as follows: reduced SW480 viability measured with CellTiter-Glo, NPC library, primary (AID 1117343;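 active means compounds that lower viability of the colon cancer cells in the luminescence readout, with no numeric limit stated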). The settings on record: CellTiter-Glo luminescence; at 20 µM (top of the series).
The nature of assay [12]: NPC library primary testing for decreased DLD-1 cell viability via CellTiter-Glo (AID 1117346;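 active means compounds that lower survival of DLD-1 colon cancer cells in the luminescence readout, no cutoff given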). The settings on record: DLD-1 viability, CellTiter-Glo luminescence; at 20 µM (top of the series).
Assay [13] concerns the target 6-phosphogluconate dehydrogenase, decarboxylating (Homo sapiens) (UniProt P52209). Put plainly: inhibition of human phosphogluconate dehydrogenase – biochemical, recombinant enzyme, NADPH absorbance, primary screen (AID 1159550;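 active means at least 20% inhibition of 6-phosphogluconate dehydrogenase activity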). The settings on record: recombinant 6PGD, NADPH absorbance 341 nm; at 10 µM; stronger effect = higher value.
A short description of assay [14]: viability loss with induced miR-34 in A549 – imaging, A549 dox-inducible miR-34, nuclei and caspase counts, primary screen (AID 1347080;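 active means compounds whose cell count with miR-34 switched on is under 0.7 times the count with it off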). The settings on record: A549 miR-34 inducible, Hoechst nuclei count, 48 h.
Assay [15] is described as follows: MELAS cybrid and Rieske KO viability enhancers – cell-based, MELAS cybrids, Rieske KO mouse fibroblasts, CellTiter-Glo, primary screen (AID 1508586;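 active means mean z-score across replicates of 1.96 or higher in either the MELAS or the Rieske mutant cell line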;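 further: z relative to plate mean and SD of compound and empty wells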). The settings on record: low glucose.
For assay [16], the target named is NAD(+) hydrolase SARM1 (Homo sapiens) (UniProt Q6SZW1). Put plainly: blocking NAD cleavage by SARM1 SAM-TIR – cell lysate, NAD-Glo luminescence (AID 1508614;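 active means compound whose remaining NAD level is above about 45 nM, limit read from the data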). The settings on record: SAM-TIR HEK293T lysate NADase, at 1 µM, stronger effect = higher value.
NAD(+) hydrolase SARM1 (Homo sapiens), sequence (Q6SZW1 whole entry, looked up, the tested form may be a part): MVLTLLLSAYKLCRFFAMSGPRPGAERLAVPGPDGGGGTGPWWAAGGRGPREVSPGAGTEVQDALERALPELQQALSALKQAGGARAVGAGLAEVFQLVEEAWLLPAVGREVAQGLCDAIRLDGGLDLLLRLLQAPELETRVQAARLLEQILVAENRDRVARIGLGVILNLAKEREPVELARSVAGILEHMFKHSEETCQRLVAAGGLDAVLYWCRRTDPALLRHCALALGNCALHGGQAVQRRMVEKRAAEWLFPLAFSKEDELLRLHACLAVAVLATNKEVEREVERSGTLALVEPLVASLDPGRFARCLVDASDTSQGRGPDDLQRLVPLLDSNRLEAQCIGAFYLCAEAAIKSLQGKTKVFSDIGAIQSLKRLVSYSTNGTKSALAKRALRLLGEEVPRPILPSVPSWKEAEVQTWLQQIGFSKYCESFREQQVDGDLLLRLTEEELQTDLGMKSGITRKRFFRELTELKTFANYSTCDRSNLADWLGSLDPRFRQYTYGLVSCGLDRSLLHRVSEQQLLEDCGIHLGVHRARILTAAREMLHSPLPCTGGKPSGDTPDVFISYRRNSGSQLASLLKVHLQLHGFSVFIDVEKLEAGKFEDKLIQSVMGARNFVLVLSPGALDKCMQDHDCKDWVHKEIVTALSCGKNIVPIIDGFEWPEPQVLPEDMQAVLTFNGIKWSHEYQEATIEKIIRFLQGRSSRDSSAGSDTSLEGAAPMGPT
For assay [17], the target named is Mitogen-activated protein kinase 7 (Homo sapiens) (UniProt Q13164). Put plainly: Gal4-ERK5 driven luciferase induction – cell-based, HTS, primary screen (AID 1508626;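 active means luciferase signal above three times the same-plate solvent-only control wells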;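 further: luciferase driven by Gal4-ERK5 fusion binding five Gal4 sites before minimal TATA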). The settings on record: HeLa Gal4-ERK5 transactivation, 18 h, at 5 µM, stronger effect = higher value.
Mitogen-activated protein kinase 7 (Homo sapiens), sequence (Q13164 whole entry, looked up, the tested form may be a part): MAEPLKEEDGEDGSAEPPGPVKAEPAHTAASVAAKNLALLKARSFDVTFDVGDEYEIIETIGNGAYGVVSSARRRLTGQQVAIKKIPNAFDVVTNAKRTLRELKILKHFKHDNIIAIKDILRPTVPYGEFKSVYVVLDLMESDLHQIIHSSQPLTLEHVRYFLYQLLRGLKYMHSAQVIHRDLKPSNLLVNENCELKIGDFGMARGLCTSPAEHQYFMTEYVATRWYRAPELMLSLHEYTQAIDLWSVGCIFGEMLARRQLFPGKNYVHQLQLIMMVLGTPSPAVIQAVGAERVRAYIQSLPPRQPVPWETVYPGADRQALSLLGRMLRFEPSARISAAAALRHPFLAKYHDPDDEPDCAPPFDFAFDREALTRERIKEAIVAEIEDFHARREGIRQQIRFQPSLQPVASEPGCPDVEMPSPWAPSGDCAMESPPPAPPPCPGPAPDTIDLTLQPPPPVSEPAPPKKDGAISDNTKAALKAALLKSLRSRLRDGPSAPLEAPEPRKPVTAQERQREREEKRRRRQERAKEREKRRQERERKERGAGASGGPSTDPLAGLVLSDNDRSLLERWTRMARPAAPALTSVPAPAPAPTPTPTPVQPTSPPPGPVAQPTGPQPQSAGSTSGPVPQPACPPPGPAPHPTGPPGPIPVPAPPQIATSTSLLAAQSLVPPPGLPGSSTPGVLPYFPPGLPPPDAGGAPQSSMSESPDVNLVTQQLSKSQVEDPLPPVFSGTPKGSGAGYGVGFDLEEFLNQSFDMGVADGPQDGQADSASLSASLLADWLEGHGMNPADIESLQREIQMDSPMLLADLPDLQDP
A further assay has as its system F380Y. Put plainly: BK channel mutant inhibitors and activators – cell-based, U2OS BacMam, thallium flux, beta subunits, selectivity assay, profiling panel (AID 1259406;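 active means thallium flux through the channel raised or lowered by more than 3 SD from vehicle-only wells, actives on both sides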;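 further: initial slope of Thallos dye fluorescence rise after thallium is added; log ratio against the mean of 0.3% DMSO vehicle wells on the same plate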). The settings on record: U2OS BacMam BK variants, at 30 µM.
Assay [18] can be described thus: EMT-state selective cytotoxicity in co-culture – imaging, PC-3E GFP, TEM4-18 mCherry, primary screen (AID 1345086;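 active means compounds killing one labelled cell type while sparing the other, by normalised counts and ratio limits, not self-fluorescent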;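 on all read-outs here: cells exposed to compound for 72 h before imaging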;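 on red/green cell ratio (normalised): normalised mesenchymal count divided by normalised epithelial count so high means epithelial killing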). The settings on record: PC-3E GFP / TEM4-18 mCherry co-culture, imaging cell counts, at 1 µM; for red/green cell ratio (normalised): actives lie on both sides, counts scaled to control wells, 1 = unselective.
Assay [19] can be described thus: P. berghei load reduction in hepatocytes – cell-based, HepG2, luciferase luminescence, HepG2 viability, primary screen (AID 624349; in the data active means parasite load remaining mostly below about 12%, no sharp cut-off; inactive means mostly above about 10%;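 further: 100% = mean of DMSO negative control wells on the same plate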). The settings on record: P. berghei liver stage in HepG2, luciferase luminescence, concentration not given here; parasite load remaining: stronger effect = lower value; viability: measured here: HepG2 viability without parasites.
Setting [20] is: MELAS cybrid survival, CellTiter-Glo 48 h, stronger effect = higher value.
Where [21] appears, read: Rieske KO mouse fibroblast survival, CellTiter-Glo 72 h.
[22] abbreviates: measured here: epithelial PC-3E GFP cell survival.
Setting [23] is: measured here: mesenchymal TEM4-18 mCherry cell survival.

6-phosphogluconate dehydrogenase, decarboxylating (Homo sapiens), sequence (P52209 whole entry, looked up): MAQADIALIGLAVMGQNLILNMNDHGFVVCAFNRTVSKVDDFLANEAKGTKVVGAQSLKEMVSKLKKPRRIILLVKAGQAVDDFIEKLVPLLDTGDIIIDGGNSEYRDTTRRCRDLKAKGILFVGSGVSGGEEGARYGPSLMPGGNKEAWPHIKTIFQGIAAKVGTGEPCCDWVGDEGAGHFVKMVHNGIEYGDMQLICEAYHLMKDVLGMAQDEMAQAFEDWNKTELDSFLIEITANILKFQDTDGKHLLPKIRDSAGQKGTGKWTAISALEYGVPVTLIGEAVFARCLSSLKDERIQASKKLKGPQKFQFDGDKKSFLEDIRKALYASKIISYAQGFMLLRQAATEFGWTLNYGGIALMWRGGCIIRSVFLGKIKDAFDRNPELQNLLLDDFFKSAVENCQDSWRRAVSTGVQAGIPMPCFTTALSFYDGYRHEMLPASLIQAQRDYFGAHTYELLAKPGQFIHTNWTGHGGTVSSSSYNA

With `C[C@]12C=CC(=O)C=C1CC[C@@H]1[C@@H]2[C@@H](O)C[C@@]2(C)[C@H]1CC[C@]2(O)C(=O)CO`, the fluorescence ratio is 1.02 (inactive) in assay [1] and 0.96 (inactive) in assay [4]. The figures for the inhibition in assay [2], in assay [3] and in [13] were -1.36% (inactive), 0.29% (inactive) and -5.44% (inactive), respectively. The nuclear beta-catenin stimulation was -2.6% (inactive) in assay [5] (at 10 µM) and -0.7% in [5] (stimulation, at 2 µM). In addition, the insulin secretion stimulation in assay [6] was 1.6% (inactive). In addition, in assay [7], the viability decrease is -2.7% (inactive). Besides, in [8], the tube area decrease was 11.2% (inactive). Moreover, in assay [9], the GLP1 secretion stimulation is -0.5% (inactive). The inhibition of viability in assay [10] was -3.5% (inactive). Besides, the viability decrease (inhibition) in [11] is -1.5% (inactive); in assay [12] it was -18.8% (inactive). Also, the fold change in assay [14] (stronger effect = lower value, cell number ratio, induced over uninduced) was 0.93 (inactive) and 0.783 (inactive) and 0.847 (inactive); in assay [14] (measured here: relative caspase fold change +Dox/-Dox), 1.73 and 1.43 and 1.29. The cell count was 7530 and 6090 and 6580 in assay [14] (measured here: total cells with miR-34 induction, stronger effect = lower value); 8090 and 7780 and 7760 in [14] (measured here: total cells without miR-34 induction). Also, the z-score in [15] (setting [20]) is 0.367 (inactive) and 0.381 (inactive); in assay [15] (setting [21]), -0.0179 and 1.19. Also, the remaining NAD in [16] is 10 nM (inactive). Besides, in assay [17], the luciferase signal was 84 AU (inactive). In addition, in the assay with F380Y, the log fold change Tl+ flux is 0.0238 (inactive).

In the case of `CNC(=O)Oc1ccc2c(c1)[C@]1(C)CCN(C)[C@@H]1N2C`, the nuclear beta-catenin stimulation in assay [5] (at 10 µM) is -0.4% (inactive); in assay [5] (stimulation, at 2 µM) it was 0%. Moreover, the insulin secretion stimulation in [6] is 5% (inactive). Moreover, the viability decrease in assay [7] is 5% (inactive). In addition, the tube area decrease in assay [8] is -23.5% (inactive). Also, the GLP1 secretion stimulation in [9] is 3.8% (inactive). In addition, the inhibition of viability in [10] is 23.3% (inactive). Also, the viability decrease (inhibition) in [11] was 38.9% (inactive); in assay [12] it was 0.2% (inactive). Besides, the inhibition in [13] was -7.09% (inactive) and -14.3% (inactive) and -6.98% (inactive). In assay [18], the red/green cell ratio (normalised) was 0.96 (inactive). Further, the figures for the normalised cell number in assay [18] (setting [22]) and in [18] (setting [23]) were 1.03 and 1, respectively. Moreover, the z-score is -0.485 (inactive) and 0.886 (inactive) in [15] (setting [20]); -0.245 and 0.787 in [15] (setting [21]). The remaining NAD in assay [16] was 10 nM (inactive). In addition, in assay [17], the luciferase signal is 40 AU (inactive).

Consider `COc1ccccc1N1CCN(CCCNc2cc(=O)n(C)c(=O)n2C)CC1`, for which the parasite load remaining in [19] is 53.4% (inactive) and 119% (inactive) and 80.7% (inactive). The viability in [19] is 95.1% and 83.4% and 78.9%. The fluorescence ratio in assay [1] is 0.99 (inactive); in assay [4], 0.96 (inactive). The inhibition in assay [2] is -2.77% (inactive); in [3], -1.64% (inactive); in assay [13], -3.41% (inactive). The nuclear beta-catenin stimulation in [5] (at 10 µM) is 4.3% (inactive); in [5] (stimulation, at 2 µM), 0.2%. For the same compound, the insulin secretion stimulation in assay [6] was 1.1% (inactive). The viability decrease in assay [7] is 1.1% (inactive). The tube area decrease in [8] is 1% (inactive). In addition, the GLP1 secretion stimulation in [9] is -0.1% (inactive). In [10], the inhibition of viability was 10.8% (inactive). Moreover, the viability decrease (inhibition) in assay [11] is -11.2% (inactive); in assay [12] it was -9.9% (inactive). The red/green cell ratio (normalised) in assay [18] was 1.12 (inactive). In addition, the results for the normalised cell number in [18] (setting [22]) and in assay [18] (setting [23]) were 0.91 and 1.01, respectively. Further, the z-score in [15] (setting [20]) was -0.289 (inactive) and 0.285 (inactive); in assay [15] (setting [21]), 0.041 and 0.0737. Further, the remaining NAD in [16] was 10 nM (inactive). Also, the luciferase signal in [17] is 40 AU (inactive). Further, the log fold change Tl+ flux with F380Y is -0.0416 (inactive).

Consider `COc1ccc2c(c1)c(CC(=O)O)c(C)n2C(=O)c1ccc(Cl)cc1`, for which the fluorescence ratio was 1.02 (inactive) in [1] and 1.01 (inactive) in assay [4]. Also, the inhibition in assay [2] is -3.56% (inactive); in assay [3] it was -2.41% (inactive); in assay [13], -5.45% (inactive). Moreover, the nuclear beta-catenin stimulation in assay [5] (at 10 µM) is 0.6% (inactive); in assay [5] (stimulation, at 2 µM), 1%. Further, the insulin secretion stimulation in assay [6] is -1% (inactive). Also, the viability decrease in assay [7] was -52.1% (inactive). The tube area decrease in [8] is -10.5% (inactive). For the same compound, the GLP1 secretion stimulation in [9] was 1.6% (inactive). Further, in [10], the inhibition of viability was 0.43% (inactive). Further, the viability decrease (inhibition) in [11] is 10.6% (inactive); in [12], 3.4% (inactive). The red/green cell ratio (normalised) in assay [18] was 1.02 (inactive). The normalised cell number in assay [18] (setting [22]) was found to be 0.91; in assay [18] (setting [23]), 0.93. Further, the z-score in assay [15] (setting [20]) is -0.268 (inactive) and 0.659 (inactive) and 0.23 (inactive); in assay [15] (setting [21]) it was -0.036 and -0.235 and -0.118. Also, the remaining NAD in [16] is 10 nM (inactive). In [17], the luciferase signal was 36 AU (inactive). Further, the log fold change Tl+ flux in the assay with F380Y is 0.0847 (inactive).

For orientation: inhibition means the relative decrease from the control value, in per cent. What is called viability is a read-out of living cells in per cent, often relative to untreated cells.
